Test results: the supplement of paper PMC8728848
The sample as a whole holds a higher share of the strongest signals than the screen did.

Legend:
Test in all cases: glycan array binding signal (z-score within array); higher = stronger binding
Settings in all cases: glycan notation: IUPAC condensed, linker removed
GalNAc3S(b1-4)GlcNAc3S = molecular target: GalNAc3S(b1-4)GlcNAc3S
Summary of the method: (§1)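 Arrays were curated from the Consortium for Functional Glycomics database, 3228 in total, and kept only where the protein sequence was available. Binding is expressed as a within-array Z-score. This score was averaged across arrays of the same protein sequence at different concentrations or buffers and across linkers, and negative values can be read as non-binding.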

GlcA(b1-6)Gal = molecular target: GlcA(b1-6)Gal
Summary of the method: as §1

[1] = molecular target: GlcNAc(a1-4)Gal(b1-4)GlcNAc(b1-3)Gal(b1-4)GlcNAc(b1-3)Gal(b1-4)GlcNAc
Summary of the method: as §1

[2] = molecular target: GlcNAc(b1-6)Gal(b1-4)GlcNAc
Summary of the method: as §1

GlcNAc(b1-6)GalNAc = molecular target: GlcNAc(b1-6)GalNAc
Summary of the method: as §1

Kdn(a2-3)Gal(b1-3)GlcNAc = molecular target: Kdn(a2-3)Gal(b1-3)GlcNAc
Summary of the method: as §1

Kdn(a2-3)Gal(b1-4)GlcNAc = molecular target: Kdn(a2-3)Gal(b1-4)GlcNAc
Summary of the method: as §1

[3] = molecular target: Man(a1-2)Man(a1-3)[Man(a1-2)Man(a1-6)]Man
Summary of the method: as §1

[4] = molecular target: Neu5Ac(a2-3)Gal(b1-4)GlcNAc(b1-3)Gal(b1-4)GlcNAc(b1-3)GalNAc
Summary of the method: as §1

[5] = molecular target: Neu5Ac(a2-3)Gal(b1-4)[Fuc(a1-3)]GlcNAc(b1-3)Gal
Summary of the method: as §1

[6] = molecular target: Neu5Ac(a2-3)Gal(b1-4)[Fuc(a1-3)]GlcNAc(b1-3)Gal(b1-4)GlcNAc
Summary of the method: as §1

[7] = molecular target: Neu5Ac(a2-3)Gal(b1-4)[Fuc(a1-3)]GlcNAc(b1-6)[Gal(b1-3)]GalNAc
Summary of the method: as §1

[8] = molecular target: Neu5Ac(a2-3)[GalNAc(b1-4)]Gal(b1-4)Glc
Summary of the method: as §1

[9] = molecular target: Neu5Ac(a2-6)Gal(b1-3)GlcNAc(b1-3)[Gal(b1-4)GlcNAc(b1-6)]Gal(b1-4)Glc
Summary of the method: as §1

[10] = molecular target: Neu5Ac(a2-6)Gal(b1-4)GlcNAc(b1-2)Man(a1-3)[Man(a1-6)]Man(b1-4)GlcNAc(b1-4)GlcNAc
Summary of the method: as §1

[11] = molecular target: Neu5Ac(a2-6)Gal(b1-4)GlcNAc(b1-3)[Neu5Ac(a2-6)Gal(b1-4)GlcNAc(b1-6)]GalNAc
Summary of the method: as §1

[12] = molecular target: Neu5Ac(a2-6)Gal(b1-4)GlcNAc(b1-6)[Gal(b1-3)GlcNAc(b1-3)]Gal(b1-4)Glc
Summary of the method: as §1

[13] = molecular target: Neu5Ac(a2-6)GalNAc(b1-4)GlcNAc
Summary of the method: as §1

Neu5Gc(a2-6)GalNAc = molecular target: Neu5Gc(a2-6)GalNAc
Summary of the method: as §1

B1: Epa9 (Candida glabrata), CAGL0A01386g (protein)
chain: MGSSHHHHHHSSGLVPRGSHMDITPFAHYPRPEGCSSPPNAVSVGLHMDLYNYPYLYVKNPRTGFTNDTDSDADGETDGDSAGGIEGRAGQCWNPEYQDPNFPRYGYKKYGSFGSSDHVNGKISWDHNEFKEGCKPIMARLPTAYNYPAKITFSNFTMVLSGYFKPKSTGLYKFEIHADDFILFNFGSKNAFECCNREESIDNFGPYVAYAMWPNEADQELEVYLFEDSYYPIRLFYNNRDYHSKFMVGFYPPNTEEITYDFDGYLYMLDDTGNECKDSIRYKTVCDD
GalNAc3S(b1-4)GlcNAc3S
  glycan array binding signal (z-score): -0.441
GlcA(b1-6)Gal
  glycan array binding signal (z-score): -0.198
[1]
  glycan array binding signal (z-score): -0.462
[2]
  glycan array binding signal (z-score): 0.361
GlcNAc(b1-6)GalNAc
  glycan array binding signal (z-score): -0.467
Kdn(a2-3)Gal(b1-3)GlcNAc
  glycan array binding signal (z-score): -0.454
Kdn(a2-3)Gal(b1-4)GlcNAc
  glycan array binding signal (z-score): -0.394
[3]
  glycan array binding signal (z-score): -0.635
[4]
  glycan array binding signal (z-score): -0.387
[5]
  glycan array binding signal (z-score): -0.474
[6]
  glycan array binding signal (z-score): -0.253
[7]
  glycan array binding signal (z-score): -0.217
[8]
  glycan array binding signal (z-score): -0.447
[9]
  glycan array binding signal (z-score): 0.392
[10]
  glycan array binding signal (z-score): -0.06
[11]
  glycan array binding signal (z-score): -0.357
[12]
  glycan array binding signal (z-score): -0.304
[13]
  glycan array binding signal (z-score): -0.519
Neu5Gc(a2-6)GalNAc
  glycan array binding signal (z-score): -0.467
